# Screening data as filed in PubChem BioAssay.
# PfHsp40 rescue: rescue of PfHsp40-mediated yeast toxicity; S. cerevisiae expressing PfHsp40, growth rescue, ATP luminescence; growth rescue, % at 12.5 µM; 340,000 compounds, 0.68% hits; AID 504582; in the data active = growth rescue above about 28%, passing the limit was not always enough; inconclusive = no clear call, values can overlap the other calls;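 note: yeast W303a lacking pdr1 and pdr3 grown in galactose medium; growth measured after three days at 30 °C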
# MazF activator: MazEF (E. coli) toxin RNase activation. FAM/BHQ RNA-DNA oligo cleavage fluorescence, 5 h. 350,000 compounds, 0.32% hits. activation, % at 20 µM. P0AE70; in the data active = activation above about 50%
# Target sequence (P0AE70 whole entry, looked up): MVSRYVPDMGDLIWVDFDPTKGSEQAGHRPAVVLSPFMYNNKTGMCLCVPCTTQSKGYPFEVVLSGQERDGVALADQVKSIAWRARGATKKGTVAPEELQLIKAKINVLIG
# Anthrax LF inh2: inhibitors of Bacillus anthracis lethal factor protease; multiplex microsphere protease cleavage assay, LF; inhibition, % at 10 µM; 360,000 compounds, 0.12% hits; AID 588501; note: plate controls were buffer without enzyme for full effect and enzyme alone for no effect
# BoNT F protease: blocks Botulinum neurotoxin F light chain protease; inhibition, % at 10 µM; Multiplex microsphere protease cleavage assay, flow cytometry; 360,000 compounds, 0.22% hits; AID 588497; in the data active = inhibition above about 35%, passing the limit was not always enough; inconclusive = no clear call, values can overlap the other calls; note: plate controls were buffer without enzyme for full effect and enzyme alone for no effect
# BoNT A protease: inhibitors of Botulinum neurotoxin A light chain protease; multiplex microsphere protease substrate cleavage, flow cytometry; 360,000 compounds, 0.17% hits; inhibition, % at 10 µM; note: plate controls were buffer without enzyme for full effect and enzyme alone for no effect
# Bead autofluor: flagged as autofluorescent in microsphere protease counterscreen; compound autofluorescence counterscreen, microsphere flow cytometry; active compounds read high; fluorescence intensity (concentration not given with the values); 360,000 compounds, 3.1% hits; AID 624483; in the data active = fluorescence intensity above about 16000; inconclusive = no clear call, values can overlap the other calls
# Starred values were filed as active, the others as inactive; ? = inconclusive; · = no result given. In the library only some 4.3% were active in any assay of this set; here they are far more common. Cut-off read from the data, not from the text of the source, unless noted: active = inhibition above about 30%; inconclusive = no clear call, values can overlap the other calls; inactive = below that.
SMILES,PfHsp40 rescue,MazF activator,Anthrax LF inh2,BoNT F protease,BoNT A protease,Bead autofluor
O=C(COc1ccccc1)Nc1nccs1,57*,2,-2,-8,-1,8086
CCOc1ccc(C2/C(=C(\O)c3ccc4c(c3)OCCO4)C(=O)C(=O)N2Cc2cccnc2)cc1OCC (stereo unspecified),2,4,-3,-2,-1,5895
COC(=O)C1=CN(c2cccc(C(F)(F)F)c2)C=C(C(=O)OC)C1c1ccc(O)c(OC)c1,3,5,-4,6,2,3873
Cc1cc(C)nc(N2CCC(C(=O)Nc3ccc4c(c3)CCC4)CC2)n1,0,1,1,2,2,21599*
Cn1cc(/C=C/C(=O)c2ccccc2)c2ccccc21,19,-12,3,-3,1,6455
COC(=O)c1ccc(NC(=O)c2ccccc2SC)cc1,0,8,-2,-2,-3,16827*
CN(c1ccccc1C(=O)Nc1cccc(Cl)c1Cl)S(C)(=O)=O,0,5,-2,0,0,22508*
CCN(CC(=O)NCc1cccs1)C(=O)c1cccc(S(=O)(=O)Nc2ccc(OC)cc2)c1,0,5,-4,4,0,?
COc1cc(C(=O)NCC(c2ccco2)N2CCCC2)ccc1OCc1c(C)noc1C (stereo unspecified),0,-1,-2,-3,-2,23986*
Cc1nn(-c2ccc(N3CCOCC3)nn2)c(C)c1CCC(=O)Nc1ccc(F)cc1,-1,3,-2,7,0,5128
COc1ccc(N2CCN(Cc3nc4c(c(=O)n(C)c(=O)n4C)n3CC(C)=O)CC2)cc1,0,7,-2,-2,-2,20509*
CC(=O)N1CCCC1(C(=O)O)c1ccccc1 (stereo unspecified),1,1,-6,-9,0,4549
CC(C)(C)CC(C)(C)NCC(O)COc1c(F)cc(Br)cc1F (stereo unspecified),-1,14,0,0,1,2074
O=C(C[C@@H]1C/C=C\CCC(=O)OC[C@@H]2CCCN2C1=O)N[C@@H](CO)Cc1ccccc1,-2,3,3,11,0,2767
CCOC(=O)c1c(-n2c(C)cc(/C=C3/C(=O)NC(=O)N(CC)C3=O)c2C)sc2c1CCCC2,0,-13,-5,7,1,3493
CSc1ccccc1NC(=O)c1cnccn1,0,5,-2,-6,?,16758*
Cc1ccc(S(=O)(=O)Cc2ccc(C(=O)OCc3ccccc3)cc2)cc1,1,-1,0,-3,0,2819
CCS(=O)(=O)Nc1ccc(C2=NN(C(=O)c3ccco3)C(c3ccc(C)cc3)C2)cc1 (stereo unspecified),3,0,-13,-2,?,16946*
CCOc1ccccc1N1CCN(C(=O)c2cc(-c3cc(OC)ccc3OC)nc3ccccc23)CC1,31*,-2,2,-16,-8,5886
CCOC(=O)C1=C(N)OC2=C(C(=O)CC(C)(C)C2)C1c1cccnc1 (stereo unspecified),-1,-1,-2,0,1,22141*
COc1ccccc1C(=O)NC(=O)Cn1nc(C)c([N+](=O)[O-])c1C,0,3,?,-7,0,?
Cc1ccc(S(=O)(=O)N2CCC(C(=O)NCCN3CCCCCC3)CC2)cc1,-1,-2,-2,-16,?,18618*
CC1CN(C2=NC(=O)/C(=C3/C(=O)N(Cc4ccc(F)cc4)c4ccccc43)S2)CC(C)O1 (stereo unspecified),-1,34,32*,?,?,4079
COc1cc(C(c2c(C)[nH][nH]c2=O)c2c(C)[nH][nH]c2=O)ccc1OS(=O)(=O)c1ccc(C)cc1,-1,-6,0,-10,0,4330
CNS(=O)(=O)c1ccc(CCC(=O)N2CCOCC2)cc1,0,7,-6,?,3,3301
SMILES,PfHsp40 rescue,MazF activator,Anthrax LF inh2,BoNT F protease,BoNT A protease,Bead autofluor
Cc1csc(NC(=O)c2ccc(S(=O)(=O)N3CCN(C)CC3)cc2)n1,-1,10,-2,1,0,5708
COc1ccc(NC(=O)C2CCCN(c3c4c(nc5ncnn35)CCC4)C2)cc1 (stereo unspecified),0,12,-2,1,0,23021*
O=C(CCCSc1nc2ccccc2s1)NC1=NCCS1,0,5,0,-5,1,23045*
CC(CSc1n[nH]c(=S)s1)c1ccccc1 (stereo unspecified),?,-1,-4,3,0,2997
O=C(Nn1c(C2CCC2)nc2ccccc2c1=O)C1CCC1,-1,-4,-5,14,11,16974*
COc1cccc(C(=O)NNC2=CC(=O)CC(C)(C)C2)c1,1,0,-2,-4,-1,20933*
